Data reported in PubChem BioAssay (EPA / NIEHS).
Active and inactive are the calls of the source. How the source made its calls: active means hit-call score of the fitted dose curve at least 0.9, where 1 is the maximum; inactive means score below 0.9.

Tests used:
[1] = molecular target: Bile acid receptor (Homo sapiens) (UniProt Q96RI1); experiment: ATG_IR1_CIS: Attagene CIS-FACTORIAL HepG2 Assay for human Nuclear Receptor Subfamily 1 Group H Member 4 (NR1H4), IR1 submotif (AID 2282946); details: IR1 reporter transcription, actives raise or lower the signal
Outline: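 HepG2 cells transiently transfected with multiple cis-promoter-driven reporter units to measure endogenous transcription factor activity; 24 h exposure. Reporter mRNA read by RT-PCR, FAM labelling, HpaI digestion and capillary electrophoresis. Bidirectional fit versus DMSO.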

[2] = ATG_GRE_CIS: Attagene CIS-FACTORIAL HepG2 Assay for human Glucocorticoid Response Elements (GRE) (AID 2282947); details: HepG2 GRE cis-reporter, Attagene multiplex mRNA; actives raise or lower the signal
Outline: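 Endogenous transcription factor activity is read through cis-element reporter constructs transiently transfected into HepG2 cells. After 24 h treatment, labelled RT-PCR products are resolved by capillary electrophoresis; DMSO sets baseline for bidirectional curve fitting.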

[3] = ATG_ISRE_CIS: Attagene CIS-FACTORIAL HepG2 Assay for human Interferon Regulatory Factor 1 (IRF1) binding to an Interferon-Stimulated Response Element (ISRE) (AID 2282948); details: HepG2 ISRE cis-reporter (Attagene), mRNA transcription readout; actives raise or lower the signal
Outline: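 Quantitation relies on labelled RT-PCR fragments separated by capillary electrophoresis. Human HepG2 cells bearing cis-promoter reporter constructs were treated 24 h; DMSO served as baseline for bidirectional fitting.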

[4] = ATG_M_32_CIS: Attagene CIS-FACTORIAL HepG2 Assay for M32 Transcription Factor (Internal Marker) (AID 2282949); details: HepG2 Attagene cis-factorial M32 reporter, mRNA; actives raise or lower the signal;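 further: background control marker of the multiplexed CIS panel rather than a real target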
Outline: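 Internal background marker read-out: RT-PCR/capillary electrophoresis fluorescence of reporter transcripts from transiently transfected HepG2 cells after 24 h chemical exposure. Activity fitted bidirectionally relative to DMSO negative control.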

[5] = ATG_M_06_CIS: Attagene CIS-FACTORIAL HepG2 Assay for M06 Transcription Factor (Internal Marker) (AID 2282950); details: HepG2 Attagene CIS-FACTORIAL M06 internal marker reporter; actives raise or lower the signal
Outline: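 Steps: transfect HepG2 with multiplexed cis-element reporter constructs; dose chemical 24 h; extract RNA with DNase treatment; reverse-transcribe, PCR-amplify, 6-FAM label, HpaI digest; separate fragments by capillary electrophoresis. Activity fitted both directions versus DMSO.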

[6] = molecular target: Hypoxia-inducible factor 1-alpha (Homo sapiens) (UniProt Q16665); experiment: ATG_HIF1a_CIS: Attagene CIS-FACTORIAL HepG2 Assay for human Hypoxia Inducible Factor 1 (HIF1A) (AID 2282951); details: HepG2 Attagene cis-factorial HIF1a reporter transcription; actives raise or lower the signal
Outline: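 Dosed 24 h, transfected HepG2 cells yielded total RNA whose reporter transcripts were RT-PCR-amplified and sized by capillary electrophoresis using fluorescent labelling; DMSO defined baseline, with gain and loss of signal both fitted.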

[7] = molecular target: Hepatocyte nuclear factor 6 (Homo sapiens) (UniProt Q9UBC0); experiment: ATG_HNF6_CIS: Attagene CIS-FACTORIAL HepG2 Assay for human Hepatocyte Nuclear Factor 6 (HNF6) (AID 2282952); details: HepG2 Attagene cis-factorial HNF6 reporter transcription; actives raise or lower the signal
Outline: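 HepG2 cells transiently transfected with cis-element-driven multiplexed reporter units measuring endogenous transcription factor activity. After 24 h exposure, reporter mRNA quantified by RT-PCR, FAM-labelled fragments and capillary electrophoresis; bidirectional fitting versus DMSO.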

[8] = molecular target: Heat shock factor protein 1 (Homo sapiens) (UniProt Q00613); experiment: ATG_HSE_CIS: Attagene CIS-FACTORIAL HepG2 Assay for human Heat Shock Transcription Factor 1 (HSE) (AID 2282953); details: HepG2 HSE cis-reporter, Attagene RNA transcription; actives raise or lower the signal
Outline: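 Cells were transfected with cis-element-driven reporter constructs, dosed for 24 h, then total RNA was reverse-transcribed and reporter cDNA amplified, FAM-labelled and digested with HpaI. Fragments were resolved by capillary electrophoresis; gain or loss was fitted against DMSO.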

[9] = ATG_MRE_CIS: Attagene CIS-FACTORIAL HepG2 Assay for human Metal Responsive Element (MRE) (AID 2282954); details: HepG2 MRE cis-reporter transcription, Attagene multiplex; actives raise or lower the signal
Outline: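 Fluorescent reporter fragments separated by capillary electrophoresis give mRNA induction for the MRE unit after 24 h treatment of transfected HepG2 cells. Endogenous transcription-factor activity is read; DMSO serves as negative control and baseline.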

[10] = ATG_PBREM_CIS: Attagene CIS-FACTORIAL HepG2 Assay for human Phenobarbital-responsive Enhancer Module (PBREM) (AID 2282955); details: HepG2 PBREM cis-reporter, Attagene multiplexed transcription; actives raise or lower the signal
Outline: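 Transfected liver-derived HepG2 cells exposed 24 h; PBREM reporter transcript quantified via RT-PCR and capillary electrophoresis, with activity in either direction referenced to DMSO.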

Sequence of Hepatocyte nuclear factor 6 (Homo sapiens) (Q9UBC0 whole entry, looked up, the tested form may be a part): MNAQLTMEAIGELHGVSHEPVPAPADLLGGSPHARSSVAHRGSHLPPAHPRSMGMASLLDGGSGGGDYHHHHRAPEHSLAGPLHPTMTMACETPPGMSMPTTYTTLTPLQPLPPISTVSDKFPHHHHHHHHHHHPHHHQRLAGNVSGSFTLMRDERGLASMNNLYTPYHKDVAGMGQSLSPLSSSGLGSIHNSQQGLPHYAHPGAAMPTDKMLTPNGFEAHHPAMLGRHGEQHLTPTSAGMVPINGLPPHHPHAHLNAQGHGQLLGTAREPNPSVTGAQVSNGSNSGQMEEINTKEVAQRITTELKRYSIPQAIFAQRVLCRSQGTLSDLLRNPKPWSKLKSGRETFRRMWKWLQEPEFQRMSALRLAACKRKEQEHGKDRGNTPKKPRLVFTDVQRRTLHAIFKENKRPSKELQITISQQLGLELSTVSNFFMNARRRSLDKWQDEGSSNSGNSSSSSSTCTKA
Sequence of Heat shock factor protein 1 (Homo sapiens) (Q00613 whole entry, looked up, the tested form may be a part): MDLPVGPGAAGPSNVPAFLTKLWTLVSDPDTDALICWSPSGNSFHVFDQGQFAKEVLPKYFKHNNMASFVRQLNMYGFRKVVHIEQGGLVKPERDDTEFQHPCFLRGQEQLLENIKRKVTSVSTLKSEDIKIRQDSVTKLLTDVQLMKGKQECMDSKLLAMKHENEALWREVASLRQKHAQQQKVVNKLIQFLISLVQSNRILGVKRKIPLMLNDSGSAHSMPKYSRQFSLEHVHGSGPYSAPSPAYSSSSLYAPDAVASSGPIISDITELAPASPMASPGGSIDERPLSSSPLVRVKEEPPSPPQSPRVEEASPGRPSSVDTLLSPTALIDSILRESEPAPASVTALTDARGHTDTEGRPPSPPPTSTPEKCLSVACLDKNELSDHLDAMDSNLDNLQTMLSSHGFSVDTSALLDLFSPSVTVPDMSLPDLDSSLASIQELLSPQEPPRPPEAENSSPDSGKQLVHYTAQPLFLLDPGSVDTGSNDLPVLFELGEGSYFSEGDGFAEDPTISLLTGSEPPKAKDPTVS
Sequence of Bile acid receptor (Homo sapiens) (Q96RI1 whole entry, looked up): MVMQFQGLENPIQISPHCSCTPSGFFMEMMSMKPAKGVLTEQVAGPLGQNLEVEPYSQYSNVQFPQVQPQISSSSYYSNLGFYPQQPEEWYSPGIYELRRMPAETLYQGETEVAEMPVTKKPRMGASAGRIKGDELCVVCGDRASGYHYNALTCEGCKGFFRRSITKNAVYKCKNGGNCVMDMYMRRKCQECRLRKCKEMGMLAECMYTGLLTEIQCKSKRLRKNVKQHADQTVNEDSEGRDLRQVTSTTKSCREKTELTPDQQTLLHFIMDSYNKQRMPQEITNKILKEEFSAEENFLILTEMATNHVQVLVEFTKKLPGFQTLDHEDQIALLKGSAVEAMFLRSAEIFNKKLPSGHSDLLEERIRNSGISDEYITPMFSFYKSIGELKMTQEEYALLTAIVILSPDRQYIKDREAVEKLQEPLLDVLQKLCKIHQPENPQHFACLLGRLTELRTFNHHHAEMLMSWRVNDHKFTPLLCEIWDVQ
Sequence of Hypoxia-inducible factor 1-alpha (Homo sapiens) (Q16665 whole entry, looked up): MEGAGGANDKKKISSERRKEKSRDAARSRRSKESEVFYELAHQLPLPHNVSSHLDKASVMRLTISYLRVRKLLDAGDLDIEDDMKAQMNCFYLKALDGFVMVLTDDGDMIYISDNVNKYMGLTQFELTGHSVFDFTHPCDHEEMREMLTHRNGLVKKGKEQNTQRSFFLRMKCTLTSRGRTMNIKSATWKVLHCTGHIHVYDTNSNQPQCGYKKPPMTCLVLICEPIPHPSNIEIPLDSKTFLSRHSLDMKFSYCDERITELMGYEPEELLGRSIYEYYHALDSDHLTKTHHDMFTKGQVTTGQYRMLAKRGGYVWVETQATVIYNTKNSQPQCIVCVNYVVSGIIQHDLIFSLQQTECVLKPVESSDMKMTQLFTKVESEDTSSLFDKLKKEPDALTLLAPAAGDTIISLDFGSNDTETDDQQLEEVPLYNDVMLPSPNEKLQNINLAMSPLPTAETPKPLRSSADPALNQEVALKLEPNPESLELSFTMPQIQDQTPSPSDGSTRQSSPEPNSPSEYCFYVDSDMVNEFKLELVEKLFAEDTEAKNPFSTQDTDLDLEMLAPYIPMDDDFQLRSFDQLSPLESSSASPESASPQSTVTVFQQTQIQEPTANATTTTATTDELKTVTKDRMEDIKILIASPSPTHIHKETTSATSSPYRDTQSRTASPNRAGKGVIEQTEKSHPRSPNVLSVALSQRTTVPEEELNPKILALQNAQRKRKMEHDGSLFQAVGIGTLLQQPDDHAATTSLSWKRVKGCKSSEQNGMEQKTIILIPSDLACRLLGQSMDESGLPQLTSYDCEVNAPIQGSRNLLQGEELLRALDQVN

SMILES | outcome [1] | outcome [2] | outcome [3] | outcome [4] | outcome [5] | outcome [6] | outcome [7] | outcome [8] | outcome [9] | AC50 [1] | AC50 [3] | AC50 [6] | AC50 [7] | AC50 [8] | AC50 [9] | outcome [10] | AC50 [2] | AC50 [5]
Nc1cc(N)cc(C(=O)O)c1 | inactive | inactive | inactive | inactive | inactive | inactive | inactive | inactive | inactive | – | – | – | – | – | – | – | – | –
CC(C#N)(CCC(=O)O)N=NC(C)(C#N)CCC(=O)O (stereo unspecified) | inactive | inactive | inactive | inactive | inactive | inactive | inactive | inactive | inactive | – | – | – | – | – | – | – | – | –
O=Cc1ccc(Cl)c([N+](=O)[O-])c1 | – | inactive | – | inactive | inactive | – | – | – | – | 63.7 µM (active) | 149 µM (active) | 139 µM (active) | 134 µM (active) | 142 µM (active) | 142 µM (active) | inactive | – | –
COc1cc(C(C)(C)C)c(O)c(C(C)(C)C)c1 | – | inactive | inactive | inactive | inactive | inactive | inactive | inactive | inactive | 69.8 µM (active) | – | – | – | – | – | – | – | –
O=C(O)C[C@H](O)C[C@H](O)/C=C/c1c(C2CC2)nc2ccccc2c1-c1ccc(F)cc1 | inactive | inactive | inactive | inactive | inactive | inactive | inactive | inactive | inactive | – | – | – | – | – | – | inactive | – | –
Nc1ccc(F)c([N+](=O)[O-])c1 | inactive | inactive | inactive | inactive | inactive | inactive | inactive | inactive | inactive | – | – | – | – | – | – | inactive | – | –
CCCC(=O)c1cc(O)c(O)cc1O | inactive | inactive | inactive | inactive | inactive | inactive | inactive | inactive | inactive | – | – | – | – | – | – | inactive | – | –
CC(C)c1ccc(C(C)C)cc1 | inactive | inactive | inactive | inactive | inactive | – | inactive | inactive | inactive | – | – | 100 µM (active) | – | – | – | inactive | – | –
C=CC(C)(O)CCC=C(C)CCC=C(C)C (stereo unspecified) | inactive | – | – | inactive | – | – | – | – | – | – | 170 µM (active) | 170 µM (active) | 158 µM (active) | 163 µM (active) | 136 µM (active) | – | 100 µM (active) | 166 µM (active)
C=CC(C)(C)O | inactive | inactive | inactive | inactive | inactive | inactive | inactive | inactive | inactive | – | – | – | – | – | – | inactive | – | –
O=C(O)c1ccc([N+](=O)[O-])cc1 | inactive | inactive | inactive | inactive | inactive | inactive | inactive | inactive | inactive | – | – | – | – | – | – | inactive | – | –
COc1cccc(OC)c1 | inactive | inactive | inactive | inactive | inactive | inactive | inactive | inactive | inactive | – | – | – | – | – | – | inactive | – | –
